The panel holds about 79,000 compounds, 15% with a hit somewhere; the sample as a whole holds those more often. The source made the active and inactive calls. No stated cut-off is given here; in the data, active means growth inhibition above about 70%; inactive means the rest.
How the values were obtained:
[1] = NCI Yeast Anticancer Drug Screen. Data for the rad52 strain (AID 147);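 further: 0% = growth of vehicle-treated control cultures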; settings: S. cerevisiae rad52 mutant growth inhibition, active compounds read high
Outline: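 Inhibition of yeast growth, referenced to vehicle controls, was the measured output for a strain with defective DNA damage repair.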

[2] = NCI Yeast Anticancer Drug Screen. Data for the wt1 strain (AID 149);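 further: 0% = growth of vehicle-treated wt1 cultures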; settings: S. cerevisiae wt1 strain (SPY 50644) growth inhibition, active compounds read high
Outline: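 wt1 yeast, compound-treated; % growth inhibition vs vehicle control.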

[3] = NCI Yeast Anticancer Drug Screen. Data for the rad50EPP+ strain (AID 151);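 further: 0% = growth of vehicle-treated control cultures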; settings: S. cerevisiae rad50 mutant strain, active compounds read high
Outline: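 Genetically defined yeast (rad50EPP+, DNA damage repair alteration) is grown with compound, and inhibition of growth is expressed relative to vehicle-treated controls.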

[4] = NCI Yeast Anticancer Drug Screen. Data for the mgt1 strain (AID 153); settings: S. cerevisiae mgt1 mutant growth inhibition, active compounds read high
Outline: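 In the mgt1 strain, test compounds were added and growth inhibition was determined relative to vehicle-treated controls.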

[5] = NCI Yeast Anticancer Drug Screen. Data for the rad50 strain (AID 155);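 further: 0% = growth of vehicle-only cultures of the same strain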; settings: S. cerevisiae rad50 strain growth inhibition, active compounds read high
Outline: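 Genetically altered yeast (DNA repair pathway); compound treatment; growth inhibition vs vehicle ctrl.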

[6] = NCI Yeast Anticancer Drug Screen. Data for the mec2-1 strain (AID 157); settings: S. cerevisiae mec2-1 strain, active compounds read high
Outline: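 Each compound was tested on mec2-1 yeast, a strain altered in DNA damage repair or cell cycle control. Growth inhibition is reported relative to vehicle.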

[7] = NCI Yeast Anticancer Drug Screen. Data for the rad14 strain (AID 159);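 further: 0% = growth of vehicle-treated control cultures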; settings: S. cerevisiae rad14 strain growth inhibition, active compounds read high
Outline: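 Test compounds were applied to a repair-deficient yeast strain. Its growth was then compared with that of cultures given vehicle alone, and inhibition was expressed relative to those controls.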

[8] = NCI Yeast Anticancer Drug Screen. Data for the sgs1 mgt1 strain (AID 161);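 further: 0% = growth of cultures given vehicle only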; settings: S. cerevisiae sgs1 mgt1 strain, active compounds read high
Outline: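 Mutant yeast exposed to compound; growth scored against vehicle-only wells.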

[9] = NCI Yeast Anticancer Drug Screen. Data for the CLN2oe strain (AID 163);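 further: 0% = growth of vehicle-only control cultures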; settings: S. cerevisiae CLN2oe strain, active compounds read high
Outline: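 First, the altered yeast strain was treated with each compound; second, its growth was measured; finally, inhibition was derived by comparison with vehicle controls.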

[10] = NCI Yeast Anticancer Drug Screen. Data for the cln2 rad14 strain (AID 165);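 further: 0% = growth equal to vehicle treated cultures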; settings: S. cerevisiae cln2 rad14 strain, active compounds read high
Outline: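 Test compounds were added to cln2 rad14 yeast cultures; inhibition of growth was then determined by comparison with vehicle treatment.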

[11] = NCI Yeast Anticancer Drug Screen. Data for the bub3 strain (AID 167); settings: S. cerevisiae bub3 mutant strain, active compounds read high
Outline: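 Yeast carrying a defined mutation is treated with each compound, and growth is compared with that of vehicle-exposed cells to give inhibition.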

[12] = NCI Yeast Anticancer Drug Screen. Data for the wt2 strain (AID 169);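 further: 0% = growth of vehicle-treated yeast cultures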; settings: S. cerevisiae wt2 strain growth inhibition, active compounds read high
Outline: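 The panel's yeast strains carry defined changes in DNA repair or cell cycle genes. Each strain is grown with compound, and growth loss is scored relative to vehicle.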

[13] = NCI Yeast Anticancer Drug Screen. Data for the mlh1 strain (AID 171);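 further: 0% = growth of vehicle-treated control cultures of the same strain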; settings: S. cerevisiae mlh1 strain growth inhibition, active compounds read high
Outline: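 Inhibition values reflect reduced yeast growth in the presence of compound, referenced to vehicle controls, using a strain chosen for its alteration in DNA repair or cell cycle control.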

[14] = NCI Yeast Anticancer Drug Screen. Data for the sgs1 strain (AID 173);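 further: 0% = growth of vehicle-only control cultures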; settings: S. cerevisiae sgs1 mutant, active compounds read high
Outline: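 Vehicle-treated cultures served as reference for growth inhibition of a yeast strain altered in DNA damage repair or cell cycle control after compound exposure.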

[15] = NCI Yeast Anticancer Drug Screen. Data for the mlh1 rad18 strain (AID 175); settings: S. cerevisiae mlh1 rad18 strain growth inhibition, active compounds read high
Outline: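 Inhibition values reflect reduced growth of mutant yeast versus vehicle-treated controls following compound exposure; the mutations affect DNA damage repair.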

[16] = NCI Yeast Anticancer Drug Screen. Data for the rad18 strain (AID 177); settings: S. cerevisiae rad18 mutant growth inhibition, active compounds read high
Outline: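 Steps: expose repair-mutant yeast to compound; measure growth; express as inhibition relative to vehicle control.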

[17] = at 5.0 µM (retest, dose inferred, filed as 0.5)
[18] = at 50.0 µM (retest, dose inferred, filed as 5.0)

Measured: growth inhibition

CC(C)(C)c1ccc2c(c1)C(=O)c1ccccc1C2=O
inactive: [1]; at 1.2 µM -9% | [1]; at 3.7 µM -13% | [1]; at 11.0 µM -15% | [1]; at 33.0 µM -6% | [1]; at 100.0 µM 4% | [2]; at 1.2 µM 0% | [2]; at 3.7 µM 12% | [2]; at 11.0 µM 14% | [2]; at 33.0 µM 12% | [2]; at 100.0 µM 15% | [3]; at 1.2 µM -9% | [3]; at 3.7 µM -1% | [3]; at 11.0 µM 18% | [3]; at 33.0 µM 27% | [3]; at 100.0 µM 28% | [4]; at 1.2 µM -3% | [4]; at 3.7 µM -9% | [4]; at 11.0 µM -7% | [4]; at 33.0 µM -7% | [4]; at 100.0 µM -4% | [5]; at 1.2 µM -17% | [5]; at 3.7 µM -18% | [5]; [17] 14% | [5]; at 11.0 µM -19% | [5]; at 33.0 µM 8% | [5]; [18] 5% | [5]; at 50.0 µM -2.85% | [5]; at 100.0 µM 6% | [6]; at 1.2 µM -6% | [6]; at 3.7 µM -6% | [6]; [17] 8% | [6]; at 11.0 µM -6% | [6]; at 33.0 µM -9% | [6]; [18] 8% | [6]; at 50.0 µM -17.9% | [6]; at 100.0 µM -5% | [7]; at 1.2 µM 1% | [7]; at 3.7 µM -13% | [7]; at 11.0 µM -6% | [7]; at 33.0 µM 2% | [7]; at 100.0 µM 13% | [8]; [17] 9% | [8]; [18] 20% | [8]; at 50.0 µM 0.45% | [9]; at 1.2 µM -11% | [9]; at 3.7 µM -12% | [9]; at 11.0 µM -14% | [9]; at 33.0 µM -13% | [9]; at 100.0 µM -12% | [10]; [17] -7% | [10]; [18] 0% | [10]; at 50.0 µM -6.45% | [11]; at 1.2 µM 4% | [11]; at 3.7 µM 24% | [11]; [17] 25% | [11]; at 11.0 µM 65% | [12]; at 1.2 µM 1% | [12]; at 3.7 µM 6% | [12]; at 11.0 µM 10% | [12]; at 33.0 µM 10% | [12]; at 100.0 µM 25% | [13]; at 1.2 µM -15% | [13]; at 3.7 µM -10% | [13]; at 11.0 µM -10% | [13]; at 33.0 µM -10% | [13]; at 100.0 µM 12% | [14]; at 1.2 µM -13% | [14]; at 3.7 µM -7% | [14]; at 11.0 µM 0% | [14]; at 33.0 µM 5% | [14]; at 100.0 µM 17% | [15]; [17] 5% | [15]; [18] 26% | [15]; at 50.0 µM -4.9% | [16]; at 1.2 µM -11% | [16]; at 3.7 µM -9% | [16]; at 11.0 µM -6% | [16]; at 33.0 µM -6% | [16]; at 100.0 µM -14%
active: [11]; at 33.0 µM 78% | [11]; [18] 85% | [11]; at 50.0 µM 89% | [11]; at 100.0 µM 91%

COc1ccc2nc3cccc([N+](=O)[O-])c3c(NCCNCCN(C)C)c2c1
active: [5]; [18] 97% | [5]; at 50.0 µM 74.7% | [6]; [18] 97% | [6]; at 50.0 µM 73% | [8]; [17] 72% | [8]; [18] 93% | [10]; [18] 99% | [10]; at 50.0 µM 77.7% | [15]; [18] 96%
inactive: [1]; at 1.2 µM -4% | [1]; at 3.7 µM -3% | [1]; at 11.0 µM -6% | [1]; at 33.0 µM -4% | [1]; at 100.0 µM 2% | [2]; at 1.2 µM -3% | [2]; at 3.7 µM -2% | [2]; at 11.0 µM -2% | [2]; at 33.0 µM -1% | [2]; at 100.0 µM 3% | [3]; at 1.2 µM -4% | [3]; at 3.7 µM 0% | [3]; at 11.0 µM 0% | [3]; at 33.0 µM -4% | [3]; at 100.0 µM 3% | [4]; at 1.2 µM 0% | [4]; at 3.7 µM -3% | [4]; at 11.0 µM 20% | [4]; at 33.0 µM -3% | [4]; at 100.0 µM 5% | [5]; at 1.2 µM -4% | [5]; at 3.7 µM -5% | [5]; [17] 29% | [5]; at 11.0 µM -12% | [5]; at 33.0 µM -4% | [5]; at 100.0 µM 1% | [6]; at 1.2 µM 2% | [6]; at 3.7 µM -1% | [6]; [17] 5% | [6]; at 11.0 µM 2% | [6]; at 33.0 µM -1% | [6]; at 100.0 µM 8% | [7]; at 1.2 µM -2% | [7]; at 3.7 µM -2% | [7]; at 11.0 µM 0% | [7]; at 33.0 µM 1% | [7]; at 100.0 µM 4% | [8]; at 50.0 µM 68.2% | [9]; at 1.2 µM -1% | [9]; at 3.7 µM -2% | [9]; at 11.0 µM -11% | [9]; at 33.0 µM 3% | [9]; at 100.0 µM 12% | [10]; [17] 32% | [11]; at 1.2 µM -5% | [11]; at 3.7 µM 4% | [11]; [17] -33% | [11]; at 11.0 µM 3% | [11]; at 33.0 µM -5% | [11]; [18] 50% | [11]; at 50.0 µM -5.3% | [11]; at 100.0 µM -5% | [12]; at 1.2 µM -2% | [12]; at 3.7 µM -4% | [12]; at 11.0 µM -3% | [12]; at 33.0 µM -3% | [12]; at 100.0 µM 1% | [13]; at 1.2 µM -4% | [13]; at 3.7 µM -4% | [13]; at 11.0 µM -1% | [13]; at 33.0 µM -3% | [13]; at 100.0 µM 3% | [14]; at 1.2 µM -1% | [14]; at 3.7 µM -1% | [14]; at 11.0 µM 0% | [14]; at 33.0 µM -1% | [14]; at 100.0 µM 2% | [15]; [17] 55% | [15]; at 50.0 µM 66.5% | [16]; at 1.2 µM -5% | [16]; at 3.7 µM -3% | [16]; at 11.0 µM -4% | [16]; at 33.0 µM 3% | [16]; at 100.0 µM 6%

Reference: PubChem BioAssay (NCI)
